# In PubChem BioAssay AID504832 (National Center for Advancing Translational Sciences (NCATS), 2011):
# The campaign covered roughly 310,000 compounds. About 18,000 (5.8%) were called active. Not shown: some 22% with an inconclusive outcome. This is one part of a sample in which actives are shown more often than they occur. A number with no mark means an inactive call. The call rests on the fitted dose curve; in most records, active means well fitted inhibition curve with a large enough effect; inconclusive means small, poorly fitted or top-dose-only effect, or another doubt; inactive means no such curve, though single readings can be large or run the other way.
# Assay: Primary qHTS for delayed death inhibitors of the malarial parasite plastid, 48 hour incubation
# Conditions: P. falciparum luciferase growth in erythrocytes; series mostly up to 28.7 µM; activity change, negative = inhibition: at the top concentration
# In short: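 Compounds are pin-transferred into medium, infected erythrocytes (2% hematocrit, 0.1% parasitemia final) are added, and plates sit one parasite generation at 37 C in 5% CO2. Detection reagent is then added and luminescence measured.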
# On the % scale 0 is the no-effect control and ±100 the full control effect; potency means the concentration at half of the fitted maximal effect.
SMILES,"activity change, negative = inhibition",Potency
CCOC(=O)C1CCN(Cc2c(C(=O)N3CCOCC3)nc3c(C)cccn23)CC1,0.0838%,
Brc1ccc(CN2CC[C@H]3C=CCc4cccc(c43)C2)cc1,,3.29 µM (active)
O=C(O)c1c(NC(=O)N2CCCC2)sc2c1CCCC2,0.211% [at 0.00184 µM],
Clc1ccc(C2=CSC3=Nc4cccc5cccc(c45)N23)cc1,,1.85 µM (active)
O=c1cc(CO)oc(CN2CCC(Cc3ccccc3)CC2)c1O,4.38%,
Cc1ccnc(NS(=O)(=O)c2ccc(NC(=O)c3oc4ccccc4c3C)cc2)n1,5.56%,
O=C(/C=C/c1ccc(Cl)c([N+](=O)[O-])c1)c1cccnc1,3.69%,
COc1ccc(N(Cc2cc3ccc(C)cc3[nH]c2=O)S(=O)(=O)c2ccccc2)cc1,-23%,
N=c1oc2ccccc2cc1C(=O)N/N=C/c1ccccc1,23.4%,
Cc1cc(=O)oc2c3c(cc(OCC(=O)NCCC(=O)N[C@@H](C)C(=O)O)c12)OC(C)(C)CC3,3.13%,
CCCn1cc(S(=O)(=O)c2ccc(C)cc2)c(=O)c2cc(OCC)ccc21,-6.8%,
CCOC(=O)N/N=C/c1cccnc1,8.05%,
O=C(N/N=C/c1cccnc1)c1ccc(NC(=O)c2ccc(F)cc2)cc1,-9.95%,
CC(CC(=O)O)C(=O)c1ccc(Cl)c([N+](=O)[O-])c1 (stereo not drawn),-8.93%,
CCCSc1nc2sc3c(c2c(=O)n1-c1ccc(OC)cc1)CCN(C)C3,,7.38 µM (active)
COC(=O)c1ccc(OCC(O)CN(CCO)CC(O)Cn2ccc3ccccc32)cc1 (stereo not drawn),-28%,
CCC(c1nnnn1Cc1ccco1)N(CCc1ccccc1)Cc1cc2cccc(C)c2[nH]c1=O (stereo not drawn),,11.7 µM (active)
Cc1c(NC(=O)Nc2cccc([N+](=O)[O-])c2)c(=O)n(-c2ccccc2)n1C,14.8%,
COc1cccc(S(=O)(=O)NCc2ccc(C(=O)NCc3ccccn3)cc2)c1,-29.8%,
Cc1cc2c(cc1C)N(Cc1ccccc1)C1=NCCCN12,,11.7 µM (active)
COc1ccccc1CNS(=O)(=O)c1ccc2c(c1)NC(=O)CS2,28.6%,
CCn1ccnc1CN(C)C(=O)c1cc(COc2ccc(Cl)cc2OC)on1,8.14%,
C[C@]12CC[C@@H]3c4ccc(O)cc4C[C@@H](CCCCCCCCCS(=O)CCCC(F)(F)C(F)(F)F)C3[C@@H]1CC[C@@H]2O (stereo partly drawn),,9.53 µM (active)
COc1ccc(Cn2c(=O)sc3ccccc32)cc1OC,3.75%,
Cc1cccc(NC(=O)C2CCCN(C(=O)NCc3ccccc3)C2)c1C (stereo not drawn),7.96%,
NNC(=O)c1nnn(-c2nonc2N)c1CN1CCCC1,-0.213%,
COc1ccc(/C=C(\C#N)C(=O)OCC(=O)N(C)C2CCS(=O)(=O)C2)cc1 (stereo not drawn),2.01%,

SMILES,"activity change, negative = inhibition",Potency
CC(=O)Nc1ccc(S(=O)(=O)Nc2cc(C)cn(Cc3ccc(C)cc3)c2=O)cc1,8.83%,
COc1cccc(CNc2ncc(-c3ccccc3)n2C)c1,31.6%,
CCN(CC)Cc1c(C(=O)OC)nnn1-c1nonc1N,-3.97%,
Cc1cc(=O)oc2cc(NC(=O)C(C)Oc3ccccc3)ccc12 (stereo not drawn),4.87%,
Cc1ccc(C(=O)NCC(=O)OCc2nnc(-c3ccccc3)o2)cc1,38.7%,
COc1cccc(C(=O)Nc2ccc(N3CCN(C(=O)c4ccco4)CC3)cc2)c1,-26.8%,
Cc1cccc(NS(=O)(=O)c2ccc(C(=O)NCC(C)(C)N3CCOCC3)cc2)c1C,-8.66%,
CCOC(=O)CN1C(=O)N[C@@H](c2ccc(Br)cc2)C(C(C)=O)=C1C,-29.1%,
O=C(CN1C(=O)NC2(CCOc3ccccc32)C1=O)NCc1ccc(F)cc1 (stereo not drawn),1.93%,
CCC(C)c1ccc(NC(=S)N2CCCC2)cc1 (stereo not drawn),53.4%,
CC(=O)Oc1cccc(C(=O)Nc2ccccc2NC(=O)c2cccc(OC(C)=O)c2)c1,-11.6%,
CCC(c1nnnn1Cc1ccccc1)N(Cc1cc2cc(OC)ccc2[nH]c1=O)CC1CCCO1 (stereo not drawn),,5.86 µM (active)
O=C1C=C(c2ccnc3cc(Cl)ccc23)C[C@@H](c2ccc3c(c2)OCO3)C1,,7.38 µM (active)
CCOC(=O)c1nnn(-c2nonc2OC)c1-c1ccccc1,12.2%,
Cc1ccc(-c2nc(CS(=O)(=O)CC(=O)NCc3ccc4c(c3)OCO4)c(C)o2)cc1,2.89%,
COc1ccc2[nH]c3c(=O)n(Cc4ccco4)cnc3c2c1,34.4%,
Brc1ccccc1CN1CCC(Cc2ccccc2)CC1,-1.06%,
CCOC(=O)C1=C(C)NC(C)=C(C(=O)OCC)C1c1ccccn1,-9.2%,
CN(CC(=O)O)S(=O)(=O)c1ccc2oc3ccccc3c2c1,1.99%,
CCCCOC(=O)Nc1nnc(CC(=O)NCc2ccccc2)s1,1.81%,
O=C(c1cccnc1)N1CCN(S(=O)(=O)c2cccs2)CC1,-0.715%,
CCOc1ccc2[nH]c(=O)c(CN(Cc3nnnn3CCc3ccccc3)CC3CCCO3)cc2c1 (stereo not drawn),,13.1 µM (active)
COc1ccc(/C=C/C(=O)NC(=S)N2CCCC(C(N)=O)C2)cc1 (stereo not drawn),-18.6%,
COc1ccc(-c2nc(SCC(=O)N3CCCC3)n[nH]2)cc1,5.23%,
CC[C@]1(O)CC2CN(CCc3c([nH]c4ccccc34)[C@@](C(=O)OC)(c3cc4c(cc3OC)N(C=O)[C@H]3[C@@](O)(C(=O)OC)[C@H](OC(C)=O)[C@]5(CC)C=CCN6CC[C@]43[C@@H]65)C2)C1 (stereo partly drawn),,0.147 µM (active)
Cc1ccc(/C=N/NC(=O)CNC(=O)COc2ccccc2)o1,4.28%,
